Whole data set: some 68,000 sequences, median “fluorescence intensity (a.u.)” near 9,100, cut for the highest 2% near 16,000. Many of the other results were omitted from the sample, so the highest values are more common in it than they were.

Sequence of OsWRKY34 (Q0JBA9 entry or part of it): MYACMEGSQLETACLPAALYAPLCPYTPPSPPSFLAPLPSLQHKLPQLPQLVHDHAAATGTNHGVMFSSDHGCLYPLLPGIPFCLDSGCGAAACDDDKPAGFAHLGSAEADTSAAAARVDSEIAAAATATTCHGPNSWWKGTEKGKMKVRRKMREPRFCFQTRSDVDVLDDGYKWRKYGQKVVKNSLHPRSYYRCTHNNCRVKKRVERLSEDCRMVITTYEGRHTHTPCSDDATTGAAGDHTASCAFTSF

The assay deals with OsWRKY34 (Oryza sativa, UniProt Q0JBA9 1-250). As to the kind of experiment: protein-binding microarray (RPBM); PBS, 2% BSA, 51.3 ng/ul salmon testes DNA, 50 uM zinc acetate, 200 nM TF, 25 C, 1 h; high values mean tight binding. The settings on record: protein: recombinant; tags: N-terminal polyhistidine and DsRed monomer fusion (pET32a); label: CyDye5-dUTP incorporated in the synthesized complementary strand; 3' TTTTT single-stranded linker to array surface; dsDNA, one strand shown. The essentials:
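Binding signal is reported as fluorescence intensity per feature (arbitrary units) from an Axon 4000B scanner. Incubation used 200 nM of each Ni–NTA-purified, N-terminally polyhistidine- and DsRed-fused transcription factor from E. coli BL21-CodonPlus on a double-stranded custom Agilent array for 1 h at 25 °C, with 50 µM zinc acetate in the buffer, followed by washing.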
Take “CTAACATTCCCTATGCGGAAACACACACATTCATGCACACCGGAGTCACCTAGTGCAG”: the binding signal was 8860 fluorescence intensity (a.u.).
Under “TGAAAGGGGTTGATGTGTGGTGAAGGGTAGGTAATTTGTACGGAGTCACCTAGTGCAG” stands 10700 fluorescence intensity (a.u.); under “TAATAGATGACGCCGTTGACTTTTTCTCACATGTTTGACCCGGAGTCACCTAGTGCAG”, 33000 fluorescence intensity (a.u.).
Take “TGGGGTTTTCAGCTTGCCAATGCTGCATTATCTTCTTTTTCGGAGTCACCTAGTGCAG”: the binding signal was 17200 fluorescence intensity (a.u.).
As for “ATACTTCCTTTCTGTTTCCAGTGTCTCTCTTCATGCACTCCGGAGTCACCTAGTGCAG”, the figure is 10700 fluorescence intensity (a.u.); as for “TTCCCTAAATGTTTGACACCGTTGACTTTTTTTTAAACATCGGAGTCACCTAGTGCAG”, 33300 fluorescence intensity (a.u.).
Under “GCCTGTTTCTCCTTCGGCTGATGATATCTGTGCTGTTTTTCGGAGTCACCTAGTGCAG” stands 8550 fluorescence intensity (a.u.); under “TGGAGGGGAGTGGGATCGCGATCACGGGTGGGGCGTCGGACGGAGTCACCTAGTGCAG”, 13100 fluorescence intensity (a.u.).
On to “TGATCGAGAGAGGTGTTGTTGGAAGCTTGGTTGGTTGGGGCGGAGTCACCTAGTGCAG”, for which the binding signal was 9000 fluorescence intensity (a.u.).
As for “CCTCTCCCTACTACTGTCGTATCGTCTCCTACCTCGCCTCCGGAGTCACCTAGTGCAG”, the figure is 8340 fluorescence intensity (a.u.); as for “AATTCAACGCACGTCTCTTGTCCTGCACTTCTGCTATGCCCGGAGTCACCTAGTGCAG”, 11000 fluorescence intensity (a.u.); as for “TACGAGCTTCTCCTCCTCCGCTGGTCATCATCCTACCTGTCGGAGTCACCTAGTGCAG”, 8440 fluorescence intensity (a.u.).
As for “ACCCATCCATCGCCAGCCATGCACACCCTCGCTCTGACGACGGAGTCACCTAGTGCAG”, the figure is 8640 fluorescence intensity (a.u.); as for “CTTTTGACTGCCACAGTGTGTTAGGTATATGTTTGTTTCACGGAGTCACCTAGTGCAG”, 11700 fluorescence intensity (a.u.); as for “GGTGTCTTGATTGATATGATTTAAATTATTCTTGGTCTTGCGGAGTCACCTAGTGCAG”, 9570 fluorescence intensity (a.u.).
With “ACCACGGCAAGCCCCTCGCCGAGTCTCTCATCATCGTCGACGGAGTCACCTAGTGCAG”, the binding signal is 8830 fluorescence intensity (a.u.).
As for “GATGACGCCGTTGACTTTTTCTCACATGTTTGACCAATCGCGGAGTCACCTAGTGCAG”, the figure is 36900 fluorescence intensity (a.u.); as for “AGGTGATGTTTGGGGTCGTTGGGTTGGTCCGCGTTCTTGCCGGAGTCACCTAGTGCAG”, 17400 fluorescence intensity (a.u.).
As for “CACCCACCAAGTACTCTTTTTACTTTTACCACAGCGCATACGGAGTCACCTAGTGCAG”, the binding signal was 9050 fluorescence intensity (a.u.).
For the sequence “CACCCAAGCCAAGCCCACGACCCGCACCGCAACACGCACACGGAGTCACCTAGTGCAG”, the binding signal was 8520 fluorescence intensity (a.u.).
Turning to “ACCCGAGATCTGATTCACTACCGCCGCCGGATCAAGCCACCGGAGTCACCTAGTGCAG”, the binding signal was 8320 fluorescence intensity (a.u.).
With “AATGTTTGACGCCGTTGACTTTTTAGCACATGTTGACCGTCGGAGTCACCTAGTGCAG”, the binding signal is 42200 fluorescence intensity (a.u.).
Under “ATATGGCATCTCGGTTTCGTCTTAACAGGGTATTGCACTACGGAGTCACCTAGTGCAG” stands 9900 fluorescence intensity (a.u.); under “GCAACTTTTTTTCCAAATGTTTGGCATCTGGTGTGTCATCCGGAGTCACCTAGTGCAG”, 8040 fluorescence intensity (a.u.); under “GAAGCTGGGTTATACTTTCACCATTTTTTTACTCGATCGACGGAGTCACCTAGTGCAG”, 8460 fluorescence intensity (a.u.).
As for “CGCCGCCTTTGCCACTATCGCTCCCTCCTCCAGCCGGATCCGGAGTCACCTAGTGCAG”, the figure is 10600 fluorescence intensity (a.u.); as for “CAGTCTCCTCTGATGCAGTCTCGTTCTCTGTTTCTTTTTGCGGAGTCACCTAGTGCAG”, 10600 fluorescence intensity (a.u.).
Under “GTTTGACTATTTTATGCCTTGTAGCTTGAGCTACAGTTCACGGAGTCACCTAGTGCAG” stands 10100 fluorescence intensity (a.u.).
As for “CTTTTCTAGCCGTTCACTTTTTTTTACCACAGTAGTTTTTCGGAGTCACCTAGTGCAG”, the binding signal is 16600 fluorescence intensity (a.u.).
As for “CTCCACTGCTCTGATGCTCTCTCTCTCTCTCTCTTCACGCCGGAGTCACCTAGTGCAG”, the figure is 10800 fluorescence intensity (a.u.).
Under “GGTTTCAAGAAAAGGAAAAGAAAAACTAAACGTAGTATAACGGAGTCACCTAGTGCAG” stands 11300 fluorescence intensity (a.u.); under “TGGTGGCGTCTGTATTGGGTTTCTTTCTCCAAGTTATATTCGGAGTCACCTAGTGCAG”, 9710 fluorescence intensity (a.u.); under “TTGTGTGTTCTTCCATCTGGCAATGGCATCTGCAGCAGCACGGAGTCACCTAGTGCAG”, 9530 fluorescence intensity (a.u.).
Regarding “TTACCTCGCGTACCCTCGCACCCGTCTCCCGCAGACAGATCGGAGTCACCTAGTGCAG”, the binding signal was 8480 fluorescence intensity (a.u.).
Under “GCCGCGCCCGCGTCACCACCGCTACCGCCCGCGCGTCCCTCGGAGTCACCTAGTGCAG” stands 8940 fluorescence intensity (a.u.); under “GGTGTGTGCTGGCTATTTGTCAAAGATTATGTGGGTTTTTCGGAGTCACCTAGTGCAG”, 10400 fluorescence intensity (a.u.); under “CTTTCCGTCGCGTCTCGTCTTCTCATGGTTGCAACTCTCCCGGAGTCACCTAGTGCAG”, 18100 fluorescence intensity (a.u.).
As for “CGGAGATCTTCAGAAACGAGTTATTTTTCCTCGCAAAACGCGGAGTCACCTAGTGCAG”, the binding signal is 8690 fluorescence intensity (a.u.).
As for “GTGACCCAACATTCAGATTCATCTTTTTTTTTCACCTTCTCGGAGTCACCTAGTGCAG”, the figure is 11300 fluorescence intensity (a.u.); as for “GTTCTATTGTACTGGTCAGTTCAGTGGACTCGGTTCTGTTCGGAGTCACCTAGTGCAG”, 9260 fluorescence intensity (a.u.).
As for “ACATTTTAATTTGTAGGGAGAGGTACTATGGGCTTAACTTCGGAGTCACCTAGTGCAG”, the figure is 9750 fluorescence intensity (a.u.); as for “AGGTGTAATAGTATTTTGTTGTCTAATTGGTTTTGATTGTCGGAGTCACCTAGTGCAG”, 11400 fluorescence intensity (a.u.).
